In ChEMBL document CHEMBL1961873, “Compounds: GSK PKIS; Assays: Nanosyn kinase panel” (2012):

Columns and labels:
[1] = target: T1, Serine/threonine-protein kinase D2 (Homo sapiens) (UniProt Q9BZL6); conditions: at 1 µM;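 further: mean value of PRKD2 inhibition, from the GSK PKIS screening panel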
T1 sequence (whole entry): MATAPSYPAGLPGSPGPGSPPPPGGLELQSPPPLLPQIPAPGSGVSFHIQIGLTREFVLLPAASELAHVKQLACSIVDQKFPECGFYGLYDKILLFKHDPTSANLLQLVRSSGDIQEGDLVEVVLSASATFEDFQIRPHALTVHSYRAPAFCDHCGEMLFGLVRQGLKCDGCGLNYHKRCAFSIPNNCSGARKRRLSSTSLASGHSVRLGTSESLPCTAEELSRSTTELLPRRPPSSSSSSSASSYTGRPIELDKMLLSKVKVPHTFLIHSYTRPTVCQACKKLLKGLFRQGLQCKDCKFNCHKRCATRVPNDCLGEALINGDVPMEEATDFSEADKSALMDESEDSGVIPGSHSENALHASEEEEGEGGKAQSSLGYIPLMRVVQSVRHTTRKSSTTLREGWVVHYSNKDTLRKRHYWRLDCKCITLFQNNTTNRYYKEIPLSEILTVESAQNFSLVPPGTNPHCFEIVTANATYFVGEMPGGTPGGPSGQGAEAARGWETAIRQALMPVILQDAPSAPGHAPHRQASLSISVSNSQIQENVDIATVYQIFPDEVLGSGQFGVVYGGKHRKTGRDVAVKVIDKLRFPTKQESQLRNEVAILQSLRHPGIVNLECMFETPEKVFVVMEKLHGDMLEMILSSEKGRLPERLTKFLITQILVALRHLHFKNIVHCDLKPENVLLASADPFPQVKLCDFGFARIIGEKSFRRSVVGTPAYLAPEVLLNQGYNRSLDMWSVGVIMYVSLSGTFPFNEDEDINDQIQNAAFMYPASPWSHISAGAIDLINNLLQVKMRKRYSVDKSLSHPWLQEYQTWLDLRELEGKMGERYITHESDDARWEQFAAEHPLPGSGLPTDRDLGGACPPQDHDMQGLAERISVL

[2] = target: T2, Serine/threonine-protein kinase D3 (Homo sapiens) (UniProt O94806); conditions: at 0.1 µM
T2 sequence (whole entry): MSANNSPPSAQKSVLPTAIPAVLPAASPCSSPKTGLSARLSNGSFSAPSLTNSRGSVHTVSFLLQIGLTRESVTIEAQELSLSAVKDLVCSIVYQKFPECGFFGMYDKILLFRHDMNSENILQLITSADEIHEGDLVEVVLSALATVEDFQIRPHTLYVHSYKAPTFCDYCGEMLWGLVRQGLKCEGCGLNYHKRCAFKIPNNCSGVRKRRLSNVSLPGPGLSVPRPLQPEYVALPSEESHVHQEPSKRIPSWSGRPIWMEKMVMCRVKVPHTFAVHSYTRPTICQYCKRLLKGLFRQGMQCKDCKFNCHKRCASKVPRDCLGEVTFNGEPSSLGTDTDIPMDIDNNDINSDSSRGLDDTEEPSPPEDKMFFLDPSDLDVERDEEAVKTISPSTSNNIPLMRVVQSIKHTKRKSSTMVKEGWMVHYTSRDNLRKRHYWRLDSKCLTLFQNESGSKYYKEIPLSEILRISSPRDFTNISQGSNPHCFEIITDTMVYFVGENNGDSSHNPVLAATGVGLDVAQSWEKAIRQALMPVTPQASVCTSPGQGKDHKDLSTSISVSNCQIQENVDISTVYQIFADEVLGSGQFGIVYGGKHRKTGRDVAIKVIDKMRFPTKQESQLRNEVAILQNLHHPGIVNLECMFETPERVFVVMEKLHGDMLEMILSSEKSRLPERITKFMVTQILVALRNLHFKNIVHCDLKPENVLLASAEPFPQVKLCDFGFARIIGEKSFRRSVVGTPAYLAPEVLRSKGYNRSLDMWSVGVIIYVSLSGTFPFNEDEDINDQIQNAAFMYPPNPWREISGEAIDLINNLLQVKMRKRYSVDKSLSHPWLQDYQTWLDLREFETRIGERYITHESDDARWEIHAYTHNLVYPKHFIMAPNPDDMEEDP

[3] = target: T2, Serine/threonine-protein kinase D3 (Homo sapiens); conditions: at 1 µM
[4] = target: T3, cGMP-dependent protein kinase 1 (Homo sapiens) (UniProt Q13976); conditions: at 0.1 µM
T3 sequence (whole entry): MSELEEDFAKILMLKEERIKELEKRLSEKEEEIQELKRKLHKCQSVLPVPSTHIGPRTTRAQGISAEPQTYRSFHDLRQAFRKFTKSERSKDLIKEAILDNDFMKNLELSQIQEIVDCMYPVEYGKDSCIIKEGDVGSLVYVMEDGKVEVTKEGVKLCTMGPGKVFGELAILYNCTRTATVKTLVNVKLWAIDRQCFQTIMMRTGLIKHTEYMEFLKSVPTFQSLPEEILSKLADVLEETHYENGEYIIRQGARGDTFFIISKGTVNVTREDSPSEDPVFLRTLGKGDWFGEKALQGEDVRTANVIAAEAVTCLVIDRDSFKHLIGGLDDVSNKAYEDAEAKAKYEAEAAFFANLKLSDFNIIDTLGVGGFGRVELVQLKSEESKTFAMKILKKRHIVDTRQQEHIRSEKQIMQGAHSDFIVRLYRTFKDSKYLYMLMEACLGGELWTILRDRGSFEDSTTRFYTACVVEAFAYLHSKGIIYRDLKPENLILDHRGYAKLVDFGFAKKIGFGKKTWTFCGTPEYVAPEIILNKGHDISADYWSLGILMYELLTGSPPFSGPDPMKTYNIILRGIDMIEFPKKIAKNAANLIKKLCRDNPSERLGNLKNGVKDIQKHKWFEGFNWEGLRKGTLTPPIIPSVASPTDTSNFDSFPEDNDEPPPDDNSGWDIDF

[5] = target: T3, cGMP-dependent protein kinase 1 (Homo sapiens); conditions: at 1 µM
[6] = target: T4, cGMP-dependent protein kinase 2 (Homo sapiens) (UniProt Q13237); conditions: at 0.1 µM
T4 sequence (whole entry): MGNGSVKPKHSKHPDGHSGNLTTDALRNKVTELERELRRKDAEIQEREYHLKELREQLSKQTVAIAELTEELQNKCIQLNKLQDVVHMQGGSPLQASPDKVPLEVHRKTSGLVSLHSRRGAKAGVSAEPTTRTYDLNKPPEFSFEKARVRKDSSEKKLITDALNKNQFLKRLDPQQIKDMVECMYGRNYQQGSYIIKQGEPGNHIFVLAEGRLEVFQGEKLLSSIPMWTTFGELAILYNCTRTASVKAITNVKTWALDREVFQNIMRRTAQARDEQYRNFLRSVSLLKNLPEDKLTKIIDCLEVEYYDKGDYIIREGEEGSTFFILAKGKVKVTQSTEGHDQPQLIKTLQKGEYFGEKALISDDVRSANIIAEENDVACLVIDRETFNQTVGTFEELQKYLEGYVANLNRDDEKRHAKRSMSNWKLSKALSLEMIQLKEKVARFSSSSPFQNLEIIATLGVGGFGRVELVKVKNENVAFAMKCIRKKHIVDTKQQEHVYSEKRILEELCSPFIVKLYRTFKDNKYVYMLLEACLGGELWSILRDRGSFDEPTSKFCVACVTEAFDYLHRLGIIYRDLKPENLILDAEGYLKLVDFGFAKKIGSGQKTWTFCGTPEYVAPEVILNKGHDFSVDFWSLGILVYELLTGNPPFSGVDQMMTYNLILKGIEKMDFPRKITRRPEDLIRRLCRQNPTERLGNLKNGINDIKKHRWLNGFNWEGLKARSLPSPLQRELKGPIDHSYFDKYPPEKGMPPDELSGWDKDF

[7] = target: T4, cGMP-dependent protein kinase 2 (Homo sapiens); conditions: at 1 µM
[8] = target: T5, cAMP-dependent protein kinase catalytic subunit PRKX (Homo sapiens) (UniProt P51817); conditions: at 0.1 µM
T5 sequence (whole entry): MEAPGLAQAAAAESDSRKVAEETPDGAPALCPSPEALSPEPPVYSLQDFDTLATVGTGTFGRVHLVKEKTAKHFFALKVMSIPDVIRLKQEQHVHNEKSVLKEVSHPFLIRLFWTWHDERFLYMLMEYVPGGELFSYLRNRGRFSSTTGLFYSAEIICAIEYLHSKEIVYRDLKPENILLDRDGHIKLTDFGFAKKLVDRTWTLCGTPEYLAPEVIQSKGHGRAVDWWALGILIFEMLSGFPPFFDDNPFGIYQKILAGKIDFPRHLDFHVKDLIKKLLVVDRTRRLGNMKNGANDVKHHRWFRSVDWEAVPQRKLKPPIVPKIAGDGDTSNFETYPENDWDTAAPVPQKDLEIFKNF

[9] = target: T5, cAMP-dependent protein kinase catalytic subunit PRKX (Homo sapiens); conditions: at 1 µM
[10] = target: Rho-associated protein kinase 1 (Homo sapiens) (UniProt Q13464); conditions: at 0.1 µM
Chain of Rho-associated protein kinase 1 (Homo sapiens) (Q13464 2-1354 limits assumed): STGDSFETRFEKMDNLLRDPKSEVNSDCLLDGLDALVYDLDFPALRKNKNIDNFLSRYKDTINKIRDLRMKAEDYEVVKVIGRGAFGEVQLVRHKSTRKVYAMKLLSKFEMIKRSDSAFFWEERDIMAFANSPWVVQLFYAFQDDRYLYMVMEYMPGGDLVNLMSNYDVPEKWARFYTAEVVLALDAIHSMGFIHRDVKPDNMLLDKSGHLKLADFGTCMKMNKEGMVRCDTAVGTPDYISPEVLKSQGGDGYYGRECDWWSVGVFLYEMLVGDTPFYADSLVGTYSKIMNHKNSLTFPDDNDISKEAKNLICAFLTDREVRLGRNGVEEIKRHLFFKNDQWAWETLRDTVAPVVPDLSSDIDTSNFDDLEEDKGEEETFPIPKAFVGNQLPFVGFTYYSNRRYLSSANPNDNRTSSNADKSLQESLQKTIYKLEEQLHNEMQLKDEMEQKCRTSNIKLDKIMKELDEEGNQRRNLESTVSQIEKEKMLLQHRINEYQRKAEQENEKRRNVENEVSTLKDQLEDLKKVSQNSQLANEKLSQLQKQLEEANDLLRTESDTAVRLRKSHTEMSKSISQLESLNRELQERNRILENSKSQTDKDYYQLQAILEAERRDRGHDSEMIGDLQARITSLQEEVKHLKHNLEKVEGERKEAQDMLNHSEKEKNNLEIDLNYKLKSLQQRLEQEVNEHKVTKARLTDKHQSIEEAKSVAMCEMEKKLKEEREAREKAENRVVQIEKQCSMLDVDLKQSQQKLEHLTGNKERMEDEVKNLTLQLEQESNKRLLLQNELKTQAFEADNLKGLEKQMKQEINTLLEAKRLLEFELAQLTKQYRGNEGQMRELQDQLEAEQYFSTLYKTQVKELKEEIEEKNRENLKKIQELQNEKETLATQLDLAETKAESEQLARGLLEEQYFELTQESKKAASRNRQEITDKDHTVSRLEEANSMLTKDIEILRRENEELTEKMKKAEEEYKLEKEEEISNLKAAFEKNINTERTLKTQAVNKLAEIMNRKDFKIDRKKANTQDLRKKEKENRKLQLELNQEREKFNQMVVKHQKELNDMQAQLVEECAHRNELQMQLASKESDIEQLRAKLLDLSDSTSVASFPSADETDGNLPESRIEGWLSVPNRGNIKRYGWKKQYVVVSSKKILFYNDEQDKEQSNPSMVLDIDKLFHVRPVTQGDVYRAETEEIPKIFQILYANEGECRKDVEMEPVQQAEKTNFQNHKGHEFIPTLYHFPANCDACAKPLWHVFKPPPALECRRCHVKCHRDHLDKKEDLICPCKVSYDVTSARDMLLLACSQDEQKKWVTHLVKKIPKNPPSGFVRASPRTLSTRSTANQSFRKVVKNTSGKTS

[11] = target: Rho-associated protein kinase 1 (Homo sapiens) (UniProt Q13464); conditions: at 1 µM
[12] = target: Rho-associated protein kinase 2 (Homo sapiens) (UniProt O75116); conditions: at 0.1 µM
[13] = target: Rho-associated protein kinase 2 (Homo sapiens) (UniProt O75116); conditions: at 1 µM
[14] = target: Ribosomal protein S6 kinase alpha-1 (Homo sapiens) (UniProt Q15418); conditions: at 0.1 µM
Chain of Ribosomal protein S6 kinase alpha-1 (Homo sapiens) (Q15418 whole entry): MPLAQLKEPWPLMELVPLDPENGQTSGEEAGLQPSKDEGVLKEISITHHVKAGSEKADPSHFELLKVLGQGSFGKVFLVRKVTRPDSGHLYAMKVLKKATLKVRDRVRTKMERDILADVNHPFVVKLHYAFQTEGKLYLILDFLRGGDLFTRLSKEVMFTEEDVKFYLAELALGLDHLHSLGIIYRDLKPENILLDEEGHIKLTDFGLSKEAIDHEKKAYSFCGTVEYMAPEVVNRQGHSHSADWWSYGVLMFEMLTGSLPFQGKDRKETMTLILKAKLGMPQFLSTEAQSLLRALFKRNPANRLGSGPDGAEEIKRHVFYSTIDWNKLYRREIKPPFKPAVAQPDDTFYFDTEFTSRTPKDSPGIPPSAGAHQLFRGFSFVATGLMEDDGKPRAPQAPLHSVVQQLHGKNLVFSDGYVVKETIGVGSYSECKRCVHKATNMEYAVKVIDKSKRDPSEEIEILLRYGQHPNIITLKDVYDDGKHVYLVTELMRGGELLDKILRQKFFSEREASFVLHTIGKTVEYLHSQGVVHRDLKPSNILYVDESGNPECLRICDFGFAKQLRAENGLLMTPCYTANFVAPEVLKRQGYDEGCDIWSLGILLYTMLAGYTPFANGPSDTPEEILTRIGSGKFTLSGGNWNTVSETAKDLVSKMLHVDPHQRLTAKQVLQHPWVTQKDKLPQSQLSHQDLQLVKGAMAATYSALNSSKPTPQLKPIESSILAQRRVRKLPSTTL

[15] = target: Ribosomal protein S6 kinase alpha-1 (Homo sapiens) (UniProt Q15418); conditions: at 1 µM
[16] = target: Ribosomal protein S6 kinase alpha-3 (Homo sapiens) (UniProt P51812); conditions: at 0.1 µM
Chain of Ribosomal protein S6 kinase alpha-3 (Homo sapiens) (P51812 whole entry): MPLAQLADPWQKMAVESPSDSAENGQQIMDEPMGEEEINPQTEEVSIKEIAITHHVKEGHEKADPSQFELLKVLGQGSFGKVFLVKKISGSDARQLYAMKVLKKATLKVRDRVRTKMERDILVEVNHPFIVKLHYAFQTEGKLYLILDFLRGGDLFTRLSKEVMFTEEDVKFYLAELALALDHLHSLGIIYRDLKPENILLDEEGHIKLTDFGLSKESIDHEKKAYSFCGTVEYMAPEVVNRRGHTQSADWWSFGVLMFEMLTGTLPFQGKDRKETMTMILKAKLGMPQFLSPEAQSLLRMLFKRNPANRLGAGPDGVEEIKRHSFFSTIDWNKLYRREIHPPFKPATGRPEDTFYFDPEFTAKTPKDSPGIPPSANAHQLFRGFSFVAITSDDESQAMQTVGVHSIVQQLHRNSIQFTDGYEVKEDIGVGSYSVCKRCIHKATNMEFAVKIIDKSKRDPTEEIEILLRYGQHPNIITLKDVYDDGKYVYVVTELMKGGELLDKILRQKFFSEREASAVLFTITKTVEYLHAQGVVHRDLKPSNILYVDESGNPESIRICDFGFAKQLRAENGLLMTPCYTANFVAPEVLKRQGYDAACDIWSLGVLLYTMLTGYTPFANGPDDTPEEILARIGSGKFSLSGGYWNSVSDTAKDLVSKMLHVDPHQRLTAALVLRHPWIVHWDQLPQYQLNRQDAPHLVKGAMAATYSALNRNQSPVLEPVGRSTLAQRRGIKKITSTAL

[17] = target: Ribosomal protein S6 kinase alpha-3 (Homo sapiens) (UniProt P51812); conditions: at 1 µM
[18] = target: Ribosomal protein S6 kinase alpha-2 (Homo sapiens) (UniProt Q15349); conditions: at 0.1 µM
Chain of Ribosomal protein S6 kinase alpha-2 (Homo sapiens) (Q15349 whole entry): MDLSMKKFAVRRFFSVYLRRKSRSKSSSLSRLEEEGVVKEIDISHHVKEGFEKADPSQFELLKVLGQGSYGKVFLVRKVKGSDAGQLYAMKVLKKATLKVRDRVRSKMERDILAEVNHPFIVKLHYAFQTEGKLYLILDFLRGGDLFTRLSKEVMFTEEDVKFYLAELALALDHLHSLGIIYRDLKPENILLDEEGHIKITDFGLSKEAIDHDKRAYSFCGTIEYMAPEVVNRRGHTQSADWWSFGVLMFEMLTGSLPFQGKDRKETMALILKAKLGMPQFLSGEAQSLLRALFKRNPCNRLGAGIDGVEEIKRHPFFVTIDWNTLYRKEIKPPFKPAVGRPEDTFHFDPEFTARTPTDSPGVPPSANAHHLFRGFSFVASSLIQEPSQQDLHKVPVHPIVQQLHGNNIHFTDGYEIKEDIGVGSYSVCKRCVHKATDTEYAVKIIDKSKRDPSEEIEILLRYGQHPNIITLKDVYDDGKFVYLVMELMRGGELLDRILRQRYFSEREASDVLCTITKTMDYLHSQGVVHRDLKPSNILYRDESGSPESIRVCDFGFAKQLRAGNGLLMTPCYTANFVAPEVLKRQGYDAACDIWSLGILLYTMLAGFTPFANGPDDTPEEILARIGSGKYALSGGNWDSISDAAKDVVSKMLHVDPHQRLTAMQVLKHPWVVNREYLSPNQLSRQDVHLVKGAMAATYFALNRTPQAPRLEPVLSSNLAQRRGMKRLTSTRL

[19] = target: Ribosomal protein S6 kinase alpha-2 (Homo sapiens) (UniProt Q15349); conditions: at 1 µM
[20] = target: Ribosomal protein S6 kinase alpha-6 (Homo sapiens) (UniProt Q9UK32); conditions: at 0.1 µM;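 further: reported value is the mean inhibition of RSK4, from the GSK PKIS kinase inhibitor screen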
Chain of Ribosomal protein S6 kinase alpha-6 (Homo sapiens) (Q9UK32 whole entry): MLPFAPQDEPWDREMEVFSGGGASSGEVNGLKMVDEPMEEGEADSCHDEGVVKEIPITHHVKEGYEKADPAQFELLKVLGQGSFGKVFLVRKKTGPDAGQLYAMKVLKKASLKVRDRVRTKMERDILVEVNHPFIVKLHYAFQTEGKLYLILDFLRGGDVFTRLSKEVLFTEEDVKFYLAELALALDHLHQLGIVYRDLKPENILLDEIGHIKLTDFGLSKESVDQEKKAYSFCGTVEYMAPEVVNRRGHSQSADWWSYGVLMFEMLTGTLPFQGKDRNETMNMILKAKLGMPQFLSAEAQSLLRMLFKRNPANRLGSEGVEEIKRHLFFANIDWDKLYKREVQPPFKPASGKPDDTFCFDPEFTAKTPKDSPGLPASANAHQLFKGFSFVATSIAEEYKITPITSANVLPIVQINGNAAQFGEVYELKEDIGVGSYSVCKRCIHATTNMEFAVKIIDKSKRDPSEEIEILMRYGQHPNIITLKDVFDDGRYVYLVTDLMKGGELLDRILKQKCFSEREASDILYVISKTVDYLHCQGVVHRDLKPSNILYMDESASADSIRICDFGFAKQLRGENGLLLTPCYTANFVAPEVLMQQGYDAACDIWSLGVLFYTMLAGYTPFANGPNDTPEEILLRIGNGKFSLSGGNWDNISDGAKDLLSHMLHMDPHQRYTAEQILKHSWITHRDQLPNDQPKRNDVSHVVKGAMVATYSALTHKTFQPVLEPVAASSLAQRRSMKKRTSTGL

| SMILES | inhibition [1] [%] | inhibition [2] [%] | inhibition [3] [%] | inhibition [4] [%] | inhibition [5] [%] | inhibition [6] [%] | inhibition [7] [%] | inhibition [8] [%] | inhibition [9] [%] | inhibition [10] [%] | inhibition [11] [%] | inhibition [12] [%] | inhibition [13] [%] | inhibition [14] [%] | inhibition [15] [%] | inhibition [16] [%] | inhibition [17] [%] | inhibition [18] [%] | inhibition [19] [%] | inhibition [20] [%] |
| --- | --- | --- | --- | --- | --- | --- | --- | --- | --- | --- | --- | --- | --- | --- | --- | --- | --- | --- | --- | --- |
| CN(C)c1ccc2c(c1)/C(=C/Nc1ccc(S(N)(=O)=O)cc1)C(=O)N2 | 5.28 | 3.16 | 4.44 | 2.39 | 1.76 | 1.53 | 8.65 | 0.94 | 2.58 | 0.76 | 5.77 | 5.46 | 13.3 | 1.57 | 11.6 | 2.82 | 14.7 | 5.18 | 25.9 | 4.28 |
| COc1cc2ncn(-c3cc(OCCc4ccccc4)c(C(N)=O)s3)c2cc1OC | 4.84 | 3.76 | 4.36 | 2.33 | 4.13 | 1.3 | 2.13 | 0.24 | -4.15 | 0.26 | 0.3 | 0.94 | -1.5 | 0.33 | -0.89 | 0.83 | 0.32 | 1.71 | 1.86 | 1.48 |
| O=C(Nc1n[nH]c2nc(-c3ccco3)ccc12)C1CC1 | 1.79 | 0.02 | 1.55 | 2.2 | 4.23 | 0.68 | 3.61 | 2.71 | 3.87 | 1.29 | 3.74 | 1.89 | 3 | 0.92 | 0.86 | -0.05 | 0.78 | 0.54 | 1.46 | 0.59 |
| COc1cc2ncn(-c3cc(OCc4ccccc4C(F)(F)F)c(C(C)=O)s3)c2cc1OC | 2.55 | 2.93 | 3.23 | 1.35 | 0.72 | 0.9 | 0 | 0.6 | 0.44 | 0.94 | 2.18 | 1.87 | 2.95 | 1.38 | 2.01 | 0.97 | 1.14 | 2.48 | 2.5 | 1.64 |
| CN(c1ccc(NC(=O)Nc2c(Cl)cccc2Cl)cc1)c1ccnc(Nc2cccc(CS(C)(=O)=O)c2)n1 | 2 | 1.3 | 0.38 | 3.11 | 3.77 | 1.9 | 3.22 | 1.96 | 3.64 | 0.85 | 2.01 | 3.46 | 9.15 | 2.34 | 4.66 | 2.08 | 3.81 | -2.19 | 1.78 | 0.45 |
| NCc1ccc(-n2c(-c3nonc3N)nc3cnccc32)cc1 | 41.3 | 8.56 | 40 | 6.05 | 26.6 | 16 | 60.2 | 5.92 | 29.4 | 80.6 | 90.5 | 82.9 | 92.9 | 56.2 | 87.9 | 43.4 | 81.4 | 55.5 | 91.4 | 10 |
| C[C@@H](Oc1cc(-n2cnc3ccc(OC4CCN(C)CC4)cc32)sc1C(N)=O)c1ccccc1Cl | 1.06 | 0.8 | 3.55 | 3.98 | 4.08 | 1.43 | 4.43 | 2.2 | -1.84 | 1.76 | 5.39 | 1.57 | 5.08 | 2.3 | 12.4 | 3.29 | 21.8 | 4.54 | 20.2 | 7.23 |
